Measurements taken from PubChem BioAssay.
Values without a mark were called inactive.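 How the source made its calls, unless noted: active means RAM network inhibition above 8.4% in each of two replicates, 3 SD over the compound average; inconclusive means above 8.4% inhibition in only one replicate; inactive means 8.4% inhibition or less in each replicate.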

Experiment: inhibitors of the yeast RAM network, pilot screen, dse1pr::URA3 reporter, 5-FOA selection (AID 869;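 active means inhibition over a set limit, the all-compound mean plus 3 SD, in both replicate runs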;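 further: 0% = DMSO wells with no growth and 100% = 10 µM 1-NA-PP1 with full growth; RAM network block rescues cells from 5-FOA so hits raise OD615 growth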)
Settings: S. cerevisiae dse1pr::URA3 5-FOA growth, OD615, 2 d; at 10 µM; active compounds read high; strain carries analog-sensitive mutant Cbk1 kinase

Structure (SMILES) | inhibition
CCOC(=O)Nc1c(O)ccc2oc(C)c(-c3ccccc3)c12 | 1.51%
O=C(CCNS(=O)(=O)c1cccs1)Nc1ccccc1F | 0.805%
CCOC(=O)N1CCN(C(=O)CN(C2CCCCC2)S(=O)(=O)c2ccc(F)cc2)CC1 | -0.815%
O=C(COc1ccc(F)cc1)Nc1ccc(-n2cnnn2)cc1 | 0.61%
O=C(Cn1c(=O)sc2ccccc21)NCCOc1ccccc1F | 1.38%
O=C(c1ccco1)c1nnn(Cc2ccccc2)c1-c1ccccc1 | 2.21%
O=C(Nc1ncc(Cc2ccccc2)s1)C1CCCO1 (stereo not given) | 0.015%
CC1=C(C(=O)OC2CCCCCC2)C(c2ccc(C)o2)C2=C(CCCC2=O)N1 (stereo not given) | 1.77%
CC12CN3CCN(CC(C3)C1(O)CN1CCCCC1)C2 (stereo not given) | 1.06%
CCn1c(C(C#N)/C(=N\S(=O)(=O)c2cccs2)c2ccccc2)nc2ccccc21 (stereo not given) | 1.55%
CCOC(=O)N1CCN(C(=O)c2cnn(-c3ccccc3)c2NC(=O)c2ccccc2F)CC1 | -0.065%
O=C(CCC(=O)OCC(=O)c1ccccc1)NC1CCCCC1 | -0.295%
O=C(Nc1nc2c(s1)CCCC2)C1COc2ccccc2O1 (stereo not given) | 0.75%
CCN(CC)S(=O)(=O)c1ccc2c(c1)nc(SCn1nnc3ccccc3c1=O)n2CC | 2.54%
Cc1ccc(N2C(=O)c3oc4ccccc4c(=O)c3C2c2cccc(O)c2)nc1 (stereo not given) | 3.22%
COc1cc(C(=O)NCCc2ccc3c(c2)OCCO3)ccc1OCC(=O)N1CCOCC1 | 1.68%
O=C(CN1CCN(Cc2ccccc2)CC1)NCC1COc2ccccc2O1 (stereo not given) | -0.145%
Cc1nonc1NC(=O)c1ccccc1Br | 2.3%
Cc1cc(NC(=O)CSc2nc3c(c(-c4cccnc4)c2C#N)CCC3)no1 | 1.75%
Cc1onc(-c2ccccc2)c1C(=O)NCc1cccnc1 | 2.08%
OC(CNCCc1ccccc1)c1ccccc1 (stereo not given) | 0.865%
Cc1ccc(C)n1-c1ccc(N2CCOCC2)cc1 | 3.15%
C#CCOC(=O)C1C2C=CC(C2)C1C(=O)O (stereo not given) | -0.215%
Cc1ccc(C(=O)Nc2c(C(=O)N3CCOCC3)cnn2-c2ccccc2)cc1 | 0.475%
Clc1cccc(-c2nnc(-c3ccccc3)o2)c1 | 1.33%

Experiment: RAM signaling pathway blockade in yeast – S. cerevisiae, Pdr1DBD-CYC8 efflux-inhibited sensitized strain, primary screen (AID 1298);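 further: 0% = DMSO untreated cells without growth and 100% = 10 µM 1-NA-PP1 full growth; higher means more yeast growth rescued from 5-FOA killing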
Settings: S. cerevisiae cbk1-as DSE1-URA3 strain, 5-FOA growth OD615, 2 d; at 50 µM; active compounds read high

Structure (SMILES) | RAM network inhibition
CCOC(=O)c1cc(NC(=O)SCC(=O)O)c(C)nc1C | 0.38%
Clc1c(CSc2nc3ccccc3o2)nc2sccn12 | -0.26%
O=C(CCn1[nH]c(=O)c2ccccc2c1=O)NCCO | 0.2%
CC12CCC(C(=O)N3CCN(C(=O)C45CCC(C)(C(=O)O4)C5(C)C)CC3)(OC1=O)C2(C)C | 0.26%
COc1cccc(C2C(C(=O)c3cccs3)=C(O)C(=O)N2CCCn2ccnc2)c1OC (stereo not given) | 0.92%
Cc1ccc(S(=O)(=O)N(CC(=O)N2CCC(C(N)=O)CC2)Cc2ccc(F)cc2)cc1 | 1.49%
COc1ccc(N2CCN(C(=O)CSc3ccccc3)CC2)cc1 | 3.22%
COc1ccccc1N1CCN(C(=O)C2CCN(S(=O)(=O)c3ccc(F)cc3)CC2)CC1 | 4.6%
COCCN1C=C(C(=O)OC)C(c2cc3c(cc2Br)OCO3)C(C(=O)OC)=C1 | 0.62%
CC1=C(C(N)=O)C(c2ccccn2)n2nc(SCc3ccccc3)nc2N1 (stereo not given) | 2.59%
O=C(/C=C/N1CCOCC1)c1ccc(-c2ccccc2)cc1 | -1.36%
CCOc1ccc(NS(=O)(=O)c2cc(Cl)ccc2OC)cc1 | 0.17%
COc1ccc(NC(=O)CC2CCCCC2)cc1OC | 6.64%
Cc1oc(-c2cccc(Cl)c2)nc1CN1CCC(C(=O)N2CCN(c3ccccc3F)CC2)CC1 | 6.04%
O=C(Nc1ccc2c(c1)OCCO2)C1CCN(C(=O)c2ccc(F)cc2)CC1 | 6.28%
CCOC(=O)Nc1c(O)ccc2oc(C)c(-c3ccccc3)c12 | 3.9%
O=C(CCNS(=O)(=O)c1cccs1)Nc1ccccc1F | 2.55%
CCOC(=O)N1CCN(C(=O)CN(C2CCCCC2)S(=O)(=O)c2ccc(F)cc2)CC1 | 6.62%
O=C(COc1ccc(F)cc1)Nc1ccc(-n2cnnn2)cc1 | 0.57%
O=C(Cn1c(=O)sc2ccccc21)NCCOc1ccccc1F | 10.5%

Structure (SMILES) | RAM network inhibition
O=C(c1ccco1)c1nnn(Cc2ccccc2)c1-c1ccccc1 | -0.25%
O=C(Nc1ncc(Cc2ccccc2)s1)C1CCCO1 (stereo not given) | -2.16%
CC1=C(C(=O)OC2CCCCCC2)C(c2ccc(C)o2)C2=C(CCCC2=O)N1 (stereo not given) | 1.63%
CC12CN3CCN(CC(C3)C1(O)CN1CCCCC1)C2 (stereo not given) | 1.07%
CCn1c(C(C#N)/C(=N\S(=O)(=O)c2cccs2)c2ccccc2)nc2ccccc21 (stereo not given) | 5.16%
CCOC(=O)N1CCN(C(=O)c2cnn(-c3ccccc3)c2NC(=O)c2ccccc2F)CC1 | 1.56%
O=C(CCC(=O)OCC(=O)c1ccccc1)NC1CCCCC1 | 5.37%
O=C(Nc1nc2c(s1)CCCC2)C1COc2ccccc2O1 (stereo not given) | 0.16%
CCN(CC)S(=O)(=O)c1ccc2c(c1)nc(SCn1nnc3ccccc3c1=O)n2CC | 7.57%
Cc1ccc(N2C(=O)c3oc4ccccc4c(=O)c3C2c2cccc(O)c2)nc1 (stereo not given) | 7.27%
COc1cc(C(=O)NCCc2ccc3c(c2)OCCO3)ccc1OCC(=O)N1CCOCC1 | 1.5%
O=C(CN1CCN(Cc2ccccc2)CC1)NCC1COc2ccccc2O1 (stereo not given) | 2.61%
Cc1nonc1NC(=O)c1ccccc1Br | -0.15%
Cc1cc(NC(=O)CSc2nc3c(c(-c4cccnc4)c2C#N)CCC3)no1 | 5.05%
Cc1onc(-c2ccccc2)c1C(=O)NCc1cccnc1 | 1.71%
OC(CNCCc1ccccc1)c1ccccc1 (stereo not given) | 0.66%
Cc1ccc(C)n1-c1ccc(N2CCOCC2)cc1 | 7.34%
C#CCOC(=O)C1C2C=CC(C2)C1C(=O)O (stereo not given) | 2.5%
Cc1ccc(C(=O)Nc2c(C(=O)N3CCOCC3)cnn2-c2ccccc2)cc1 | -1.3%
Clc1cccc(-c2nnc(-c3ccccc3)o2)c1 | 0.25%
